Drawing on PubChem BioAssay (NCI), this text covers growth inhibition for 40 compounds.

The structures appear in SMILES notation. The panel holds about 79,000 compounds, 15% with a hit somewhere; the sample as a whole holds those more often. Calls of active or inactive are those of the source. No stated cut-off is given here; in the data, active means growth inhibition above about 70%; inactive means the rest.

The experiment is described as follows: NCI Yeast Anticancer Drug Screen. Data for the cln2 rad14 strain (AID 165).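 Further: 0% = growth equal to vehicle treated cultures.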 To be noted: S. cerevisiae cln2 rad14 strain, at 50.0 µM, active compounds read high. The protocol:
Growth inhibition of yeast strains with defined genetic alterations is measured as a screen for potential anti-cancer activity. Selected strains with alterations in DNA damage repair or cell cycle control were exposed to compounds and growth inhibition was measured relative to vehicle treated controls. The strain used in this assay is cln2 rad14
Take `CC(Cl)C(=O)N(C)c1ccccc1` (stereo not given): the growth inhibition was -16% (inactive).

As for `O=C(O)c1cc(=O)[nH]c(=O)[nH]1`, the growth inhibition was 7.05% (inactive).

As for `N/C(=C\C(=O)c1ccccc1)C(=O)c1ccccc1`, the growth inhibition is -10.7% (inactive).

For `COc1cc(/C=N\N=C(/C)c2ccc(C)cc2C)cc(OC)c1OC`, the growth inhibition was 22.9% (inactive).

`CC(=O)NC1CCCCC1C1CCC([N+](=O)[O-])CC1` (stereo not given): the growth inhibition is 12.7% (inactive).

Take `COc1ccc(C2CC(c3c(C)nn(-c4ccccc4)c3-c3ccc(C)cc3O)=NN2c2ccccc2)cc1` (stereo not given): the growth inhibition was -2% (inactive).

As to `Cc1cc(Cl)c2c(C)ccc(C)c2n1`, the growth inhibition was 5.7% (inactive).

On to `C/C(=C1\C(=O)Nc2ccccc21)c1cccnc1`, for which the growth inhibition was 11.3% (inactive).

As for `COc1cc2c(c(OC)c1OC)-c1ccc(SC)c(=O)cc1C(N=C(NC1OCC(OC(C)=O)C(OC(C)=O)C1OC(C)=O)SN(NC(=O)OCc1ccccc1)C(=O)OCc1ccccc1)CC2` (stereo not given), the growth inhibition is -11.7% (inactive).

`COC(=O)CC(=O)/C(=C/C(C/C=C(\C(=O)CC(=O)OC)C(=O)OC)OC)C(=O)OC` (stereo not given): the growth inhibition was 18.8% (inactive).

For the compound `Cc1c(C)c(C)c(CCl)c(CCl)c1C`, the growth inhibition is 10.4% (inactive).

In the case of `CC1NC(=O)C(C)C(c2ccccc2)N(N=O)C1c1ccccc1` (stereo not given), the growth inhibition is 0.05% (inactive).

In the case of `CCCCNC(=O)OCCN=c1c2ccccc2ccc2ccccc12`, the growth inhibition was 2.8% (inactive).

With `COc1cc(-c2ccccc2)c(OC)cc1CCl`, the growth inhibition is 6% (inactive).

As for `O=NN(CC(=O)O)c1ccc2ccccc2c1`, the growth inhibition is -39.5% (inactive).

As to `CC1(Cc2ccccc2)NC(=S)NC1=O` (stereo not given), the growth inhibition is 5.75% (inactive).

As to `O/N=C(/CC(O)(c1ccccc1)c1ccccc1)c1ccccc1`, the growth inhibition was -15.4% (inactive).

For the compound `Nc1ncnc2c1nnn2CC(O)CO` (stereo not given), the growth inhibition was -25.5% (inactive).

`c1ccc2[nH]cnc2c1`: the growth inhibition was -4.4% (inactive).

Turning to `C#CC(O)C(CC)CCCC` (stereo not given), the growth inhibition is -10.4% (inactive).

As to `CN(C)C(=S)/N=c1\ssc(=S)n1Cc1ccccc1`, the growth inhibition is 16.4% (inactive).

Consider `Cn1c(N)c(N=O)c(=O)n(C)c1=O`, for which the growth inhibition was -12.8% (inactive).

`CC(=O)CC1(O)C(=O)C(C(C)(C)C)=CC2(C(C)(C)C)OC12` (stereo not given): the growth inhibition is -10.1% (inactive).

Regarding `CNc1ccn(C2OC(CO)C(O)C2O)c(=O)n1` (stereo not given), the growth inhibition is 11.9% (inactive).

On to `COC(=O)/C=C\CC(=O)OC`, for which the growth inhibition was -5.05% (inactive).

For the compound `C=CCNC(=S)Nc1c(C)cc(C)cc1C`, the growth inhibition was -51.4% (inactive).

For the compound `O=C(/C=C/c1cccs1)c1ccc(C(=O)/C=C/c2cccs2)cc1`, the growth inhibition is 11.2% (inactive).

Consider `CS/C(=C\c1ccc(C(=O)c2ccc(C)cc2)n1C)S(C)=O` (stereo not given), for which the growth inhibition is 11.1% (inactive).

`CC1C[C@]2(C)C(=NCCN)Nc3ccccc3[C@@H]2N(C)c2ccccc21` (stereo not given in full): the growth inhibition was -28.6% (inactive).

With `Nc1ccc(Cl)c(S(=O)(=O)O)c1`, the growth inhibition is 8.4% (inactive).

Take `CCOc1ccc(N=Nc2c(O)n(-c3ccc(Br)cc3)c(=S)n(-c3ccc(OC)cc3)c2=O)cc1`: the growth inhibition is -24.4% (inactive).

As for `CCN(CC)C(=O)c1cc2c(cc1[N+](=O)[O-])OCO2`, the growth inhibition is -45.8% (inactive).

Regarding `COc1ccc(-c2cn3c([nH]c(=O)c4cc(Br)ccc43)c2C#N)cc1`, the growth inhibition is -5.25% (inactive).

`CC1CN(CCCOC(=O)Nc2cccc3ccccc23)CCN1Cc1ccccc1` (stereo not given): the growth inhibition is 97.7% (active).

With `Cc1cc2c(C#N)c3ccccc3c(=O)n2c2ccccc12`, the growth inhibition was -7.4% (inactive).

In the case of `COc1ccc2c(c1)CCc1cc(OC)ccc1/[N+]([O-])=[N+]\2[O-]`, the growth inhibition is -70.8% (inactive).

Regarding `CCOP(=O)(OCC)C(NC(=O)C(C(F)(F)F)C(F)(F)F)c1ccccc1` (stereo not given), the growth inhibition was 24.4% (inactive).

Take `O=C1NNCc2c1sc1ccccc21`: the growth inhibition is -41.3% (inactive).

Regarding `CC(=O)n1[nH]c(=O)n(-c2ccc(Cl)cc2)c1=O`, the growth inhibition is 2.1% (inactive).

`COc1ccc(NC(=O)C2=C(SC)C(C#N)C(=O)N=C2N)cc1` (stereo not given): the growth inhibition was 19.7% (inactive).
